Source: PubChem BioAssay (NCI)
The panel holds about 83,000 compounds, 20% with a hit somewhere; the sample as a whole holds those more often.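 Growth was measured after 48 h exposure to one concentration of compound in 96-well plates. Values under 10 count as active.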 Activity calls are given as the source filed them.

System: HL-60(TB) leukemia
Assay: NCI-60 one-dose screen, 48 h (100 = growth as untreated, 0 = no growth, -100 = all killed)
Conditions: 10 µM unless noted

Compound | growth
Cc1ccc(-c2csc(NC(=O)CCCCl)n2)cc1 | 109% (inactive)
CCCCCCCCCCCC1N=C(N)N=C(N)N1c1cccc(Br)c1 (stereo not given) | -53% (active)
Brc1cnc2[nH]cc(-c3nnc(-c4ccccc4)o3)c2c1 | 94.5% (inactive)
CCOC(=O)C(O)C(O)(c1ccccc1)c1ccccc1 (stereo not given) | 91.1% (inactive)
O=c1oc2c(cc1-c1ccccc1)c[n+]([O-])c1ccccc21 | 97.7% (inactive)
Nc1nc(N)c(-c2ccc(Cl)cc2)c(/C=C/c2ccc([N+](=O)[O-])cc2)n1 | 47.8% (inactive)
CCCCCCCCO/N=C\c1c2c(O)c3c(O)c(C)c4c(c3c1O)C(=O)C(C)(O/C=C\C(OC)C(C)C(OC(C)=O)C(C)C(O)C(C)C(O)C(C)/C=C\C=C(\C)C(=O)N2)O4 (stereo not given) | -10.2% (active)
CC/C(C)=C(\C)C(=O)O | 100% (inactive)
COc1ccc2oc(=O)cc(C(c3ccc[nH]3)c3ccc[nH]3)c2c1 | -20.2% (active)
COc1cc(-c2nc(C(=O)Nc3ccc(C)cc3)nn2-c2ccc(F)c(F)c2)cc(OC)c1OC | 100% (inactive)
CNc1nc2c(s1)C(c1cccc(F)c1)CC(=O)N2 (stereo not given) | 97.5% (inactive)
CCOC(=O)Nc1ccc(C(=O)/C=C/c2ccccc2)cc1 | 45.4% (inactive)
Nc1nc(N)c2c(ccc3nccc32)[nH]1 | 16.5% (inactive)
Nc1ccc(F)cc1F | 97.9% (inactive)
Cc1cc(C)c(N)c(S(=O)(=O)O)c1 | 106% (inactive)
COc1cc2nn(-c3ccccc3N)nc2cc1OC | 102% (inactive)
O=S(=O)(c1ccccc1)N1CCCc2ccccc21 | 103% (inactive)
COc1ccc2nc(NC(=O)/C(=C/c3cc(OC)c(OC)c(OC)c3)c3ccc(OC)c(OC)c3)sc2c1 | 94.5% (inactive)
N#Cc1c(-c2ccc(Br)cc2)nc2c(N=Nc3ccc(S(N)(=O)=O)cc3)c(N)nn2c1N | 38.1% (inactive)
Cc1ccccc1NC(=O)c1sc2nc3c(cc2c1N)C(=O)CCC3 | 36% (inactive)

Compound | growth
Cc1ccc(S(=O)(=O)c2nc(-c3ccccc3)oc2Sc2nc3ccccc3s2)cc1 | 71.9% (inactive)
CN1CCN(c2ccc3nc(-c4[nH]ncc4Nc4ncnc5[nH]ccc45)[nH]c3c2)CC1 | -28.6% (active)
CCCCCC(C)(CC(=O)O)CC(=O)O | 90.5% (inactive)
CN1CCN(CCCOc2ccc3ncnc(Nc4ccc(Oc5cccc(C(F)(F)F)c5)c(Cl)c4)c3c2)CC1 | -45.9% (active)
COc1ccc([C@H]2c3[nH]c4ccccc4c3C[C@H]3C(=O)N(CCCCCCC(=O)NO)CC(=O)N23)cc1 | 5.31% (active)
CS(=O)(=O)Nc1ccc(OCc2nnc(-c3ccc(Cl)cc3)o2)c(F)c1 | 115% (inactive)
CCOc1ccc2c(c1)CN(Cc1ccc(Cl)cc1)CO2 | 94.9% (inactive)
CC(C)OCCCNCC(=O)Nc1ccc(S(=O)(=O)c2ccc(NC(=O)CNCCCOC(C)C)cc2)cc1 | 82.1% (inactive)
COc1ccc(C2C(c3nn[nH]n3)=C(N)Oc3c2ccc2ccccc32)cc1 (stereo not given) | 31.9% (inactive)
COc1ccc(-c2nc3ncccn3c2-c2nc3ccc(Br)cc3[nH]2)cc1 | 81.3% (inactive)
O=S(=O)(O)c1ccc(N=NSc2ccc3ccccc3c2)cc1 | 98.8% (inactive)
O=C1N=C(N2CCOCC2)S/C1=C\c1cn(-c2ccccc2)nc1-c1ccccc1 | 105% (inactive)
CC1=C2[C@@H](CC1)[C@]1(C)O[C@@](c3ccccc3)(C[C@H]1OC(=O)CO)[C@H]2OC(=O)/C=C/c1ccccc1 | 88.5% (inactive)
CCO/C=N/S(=O)(=O)c1cc2c(cc1Cl)NC=NS2(=O)=O | 112% (inactive)
N#C/C(=C\c1ccc(-c2ccc(Br)cc2)o1)c1nc(-c2cccs2)cs1 | 92.7% (inactive)
COc1cc2nccc(Oc3ccc(NC(=O)C4(C(=O)Nc5ccc(F)cc5)CC4)cc3)c2cc1OC | 8.85% (active)
Cc1c(O)c(=O)n(-c2ccccc2)n1C | 119% (inactive)
Cn1c(=O)c2c(nc(Nc3cc(=O)[nH]c(=O)[nH]3)n2Cc2ccccc2)n(C)c1=O | 90.6% (inactive)
COc1cc(C(C)n2cc(-c3ccccc3)nn2)ccc1OC1CCCCC1 (stereo not given) | 43.7% (inactive)
CCN(CC)CCCC(C)N/C(=C1\C(=O)NC(=O)\C1=C(/NC(C)CCCN(CC)CC)c1cccc(OC)c1)c1cccc(OC)c1 (stereo not given) | -35.6% (active)
